The values that follow come from PubChem BioAssay (Tox21).

A number with no mark means an inactive call. Inconclusive results are not listed. Calls of active or inactive are those of the source. Calls follow the shape of the dose curve; as a rule, active = well fitted curve in the direction sought with a large enough effect in the repeat runs; inconclusive = weak or mixed curves; inactive = no such curve, though single readings can be large; an effect the other way counts as inactive or inconclusive.

Assay [1] is described as follows: Human pregnane X receptor (PXR) small molecule agonists, qHTS cell viability counter screen (AID 1346977). Also: nearly all actives have a fitted effect of over 50% in size. Put shortly: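 PXR-Luc HepG2, 2,000 cells/well, 5% charcoal-stripped FBS; 5hr settle; cpd 24hr, 37C/5% CO2; CellTiter-Fluor at 23hr, read 1hr later (fluorescence).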
In general terms: qHTS replaces the single test concentration by a dilution series.

The nature of assay [2]: Caspase-3/7 induction in HepG2 cells by small molecules, qHTS assay (AID 1346978). Also: nearly all actives have a fitted effect of over 15% in size. In a few lines: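 Caspase-3/7 induction was measured by Caspase-Glo 3/7 luminescence (30 min, room temperature) after a 17 hr compound exposure of wild-type HepG2 cells seeded at 2,000 per well and pre-incubated 5 hr.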
Assay [3] can be described thus: Caspase-3/7 induction in HepG2 cells by small molecules, qHTS cell viability counter screen (AID 1346981). Also: series mostly up to about 92 µM; nearly all actives have a fitted effect of over 30% in size. In a few lines: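 Steps: seed 2,000 HepG2 cells per well; incubate 5 hr at 37 C; pin-add compounds in DMSO; incubate 16 hr; add CellTiter-Fluor; after 1 hr at 37 C and 5% CO2, read fluorescence.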
Assay [4] concerns the target Nuclear receptor subfamily 1 group I member 2 (Homo sapiens) (UniProt O75469). In words: Human pregnane X receptor (PXR) small molecule agonists, qHTS assay (AID 1346982). Also: nearly all actives have a fitted effect of over 35% in size. Also: potency is read from the fitted curve at half-maximal effect. In a few lines:
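Agonist mode qHTS: PXR-Luc HepG2 cells plated 5 hr before DMSO-dissolved compounds were pinned in, cultured 24 hr at 37 C, 5% CO2; ONE-Glo luminescence readout.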

The target of assay [5] is Nuclear receptor subfamily 1 group I member 2 (Rattus norvegicus) (UniProt Q9R1A7). In words: Rat pregnane X receptor (rPXR) activation by small molecules, qHTS assay (AID 1346983). Also: nearly all actives have a fitted effect of over 20% in size. Also: potency is read from the fitted curve at half-maximal effect. As to conditions: rPXR luciferase reporter cells, One-Glo luminescence, 24 h; max activation: stronger effect = higher value. Put shortly:
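Luminescent readout (One-Glo luciferase, 30 min room temperature) followed 24 hr compound treatment at 37 C of rPXR cells plated 2,000 per well and preincubated 5hr; qHTS format with compounds delivered in DMSO.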

Assay [6] has as its target Nuclear receptor subfamily 1 group I member 2 (Homo sapiens) (UniProt O75469). In words: Human pregnane X receptor (PXR) activation by small molecules, qHTS assay (AID 1346985). Also: nearly all actives have a fitted effect of over 40% in size. Also: potency is read from the fitted curve at half-maximal effect. Put shortly: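 DPX-2 cells (HepG2 co-transfected with a PXR response element and a CYP3A4-promoter luciferase construct) were seeded at 2,000 per well, rested 5 hr at 37C, then exposed to DMSO-dissolved compounds for 24 hr. Activation was read as luciferase luminescence.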

The target in assay [7] is Cytochrome P450 2C19 (Homo sapiens) (UniProt P33261). In words: Cytochrome P450 Family 2 Subfamily C Member 19 (CYP2C19) small molecule antagonists: luciferase reporter qHTS assay (AID 1671197). Also: nearly all actives have a fitted effect of over 65% in size. Also: potency is read from the fitted curve at half-maximal effect. As to activity change, negative = inhibition: series mostly up to about 120 µM. In a few lines: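 CYP2C19 P450-Glo, 1536-well qHTS. Cpd + enzyme/proluciferin substrate 10 min RT; + NADPH regen, 37C 1 h; stop with luciferin detection reagent, 20 min RT, luminescence (RLU). Pos ctrl ketoconazole.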
Chain of Cytochrome P450 2C19 (Homo sapiens) (P33261 whole entry, looked up): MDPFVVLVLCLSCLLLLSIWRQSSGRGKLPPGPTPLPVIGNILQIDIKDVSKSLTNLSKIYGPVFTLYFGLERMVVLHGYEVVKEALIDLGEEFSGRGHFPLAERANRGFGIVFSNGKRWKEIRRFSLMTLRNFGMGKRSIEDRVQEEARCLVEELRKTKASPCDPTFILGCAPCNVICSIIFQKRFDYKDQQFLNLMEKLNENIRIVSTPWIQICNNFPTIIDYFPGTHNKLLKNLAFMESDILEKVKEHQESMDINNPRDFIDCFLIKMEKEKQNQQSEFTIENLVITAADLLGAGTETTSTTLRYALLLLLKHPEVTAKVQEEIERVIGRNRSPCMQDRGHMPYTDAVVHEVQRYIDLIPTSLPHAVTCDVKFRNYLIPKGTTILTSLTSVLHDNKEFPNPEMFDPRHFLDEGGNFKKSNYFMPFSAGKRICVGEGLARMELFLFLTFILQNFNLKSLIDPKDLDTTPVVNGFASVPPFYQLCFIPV

The target in assay [8] is Cytochrome P450 2C9 (Homo sapiens) (UniProt P11712). Description: Cytochrome P450 Family 2 Subfamily C Member 9 (CYP2C9) small molecule antagonists: luciferase reporter qHTS assay (AID 1671198). Also: nearly all actives have a fitted effect of over 50% in size. Also: potency is read from the fitted curve at half-maximal effect. As to activity change, negative = inhibition: series mostly up to about 120 µM. Put shortly: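 Enzyme-substrate mix preincubated with compound 10 min at room temperature; reaction started with NADPH regeneration solution, 1 h 37C. Luminescent luciferin product read after 20 min detection reagent.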
Chain of Cytochrome P450 2C9 (Homo sapiens) (P11712 whole entry, looked up): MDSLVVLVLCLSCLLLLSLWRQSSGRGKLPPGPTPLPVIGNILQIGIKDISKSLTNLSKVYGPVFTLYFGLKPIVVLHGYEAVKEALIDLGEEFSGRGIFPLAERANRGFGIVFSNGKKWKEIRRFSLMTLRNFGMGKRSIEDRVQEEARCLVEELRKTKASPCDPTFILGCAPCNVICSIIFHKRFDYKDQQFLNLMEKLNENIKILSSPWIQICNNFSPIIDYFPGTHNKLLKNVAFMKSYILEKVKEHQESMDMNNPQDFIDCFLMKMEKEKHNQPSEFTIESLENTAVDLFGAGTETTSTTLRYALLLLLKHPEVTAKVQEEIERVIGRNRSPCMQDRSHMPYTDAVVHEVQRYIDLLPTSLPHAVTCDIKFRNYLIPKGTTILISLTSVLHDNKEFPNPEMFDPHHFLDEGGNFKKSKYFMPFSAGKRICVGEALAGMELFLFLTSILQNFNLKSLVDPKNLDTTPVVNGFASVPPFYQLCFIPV
(In general: In a reporter assay the amount or activity of a reporter protein is the signal.)

For assay [9], the target named is Cytochrome P450 1A2 (Homo sapiens) (UniProt P05177). In words: Cytochrome P450 Family 1 Subfamily A Member 2 (CYP1A2) small molecule antagonists: luciferase reporter qHTS assay (AID 1671199). Also: nearly all actives have a fitted effect of over 50% in size. Also: potency is read from the fitted curve at half-maximal effect. As to activity change, negative = inhibition: series mostly up to about 120 µM. In a few lines:
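Inhibition of CYP1A2 conversion of proluciferin to luciferin, detected by luminescence. Reaction run 1 h at room temperature with NADPH regeneration after brief compound preincubation.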

Assay [10] in a line: Caspase-3/7 induction in CHO-K1 cells by small molecules, qHTS cell viability counter screen (AID 1346979). Also: nearly all actives have a fitted effect of over 35% in size. Put shortly: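 Cells (CHO-K1, wild type) are plated at 1,500 per well and incubated 5hr. Test compounds in DMSO are then pinned in, followed by 16hr at 37C and 5% CO2. Viability is read by CellTiter-Fluor fluorescence after 1hr.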
Assay [11] concerns the target Voltage-gated inwardly rectifying potassium channel KCNH2 (Homo sapiens) (UniProt Q12809). In words: Human Ether-a-go-go-Related Gene (hERG) channel small molecule antagonists: fluorescence cell-based qHTS assay (AID 1671200).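 Also: hERG-expressing U2OS cells given a thallium stimulus after FluxOR II dye loading; series mostly up to about 77 µM; nearly all actives have a fitted effect of over 50% in size.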 In a few lines:
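Channel function was assessed by thallium flux. Cells seeded the previous day and kept at 37 C took up FluxOR II dye over 1 h in the dark at room temperature, then sat another 10 min before stimulation.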
(In general: The hERG channel carries a current that helps repolarise heart muscle cells.)

Assay [12] has as its target Cytochrome P450 3A4 (Homo sapiens) (UniProt P08684). In words: Cytochrome P450 Family 3 Subfamily A Member 4 (CYP3A4) small molecule antagonists: luciferase reporter qHTS assay (AID 1671201). In a few lines: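 Compounds in DMSO were pin-transferred onto CYP3A4 enzyme-substrate mix and held 10 min at room temperature. NADPH regenerating solution started the reaction for 1 h; luciferin detection reagent stopped it, and luminescence was read after 20 min.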

In assay [13] the target is Cytochrome P450 2D6 (Homo sapiens) (UniProt P10635). In words: Cytochrome P450 Family 2 Subfamily D Member 6 (CYP2D6) small molecule antagonists: luciferase reporter qHTS assay (AID 1671196). Also: nearly all actives have a fitted effect of over 50% in size. Also: potency is read from the fitted curve at half-maximal effect. As to activity change, negative = inhibition: series mostly up to about 120 µM. Put shortly: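 P450-Glo format: CYP2D6 converts a proluciferin substrate to luciferin in an NADPH-driven reaction lasting 1 h at room temperature. Light output, proportional to CYP2D6 activity, reflects interference by test chemicals.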
Chain of Cytochrome P450 2D6 (Homo sapiens) (P10635 whole entry, looked up): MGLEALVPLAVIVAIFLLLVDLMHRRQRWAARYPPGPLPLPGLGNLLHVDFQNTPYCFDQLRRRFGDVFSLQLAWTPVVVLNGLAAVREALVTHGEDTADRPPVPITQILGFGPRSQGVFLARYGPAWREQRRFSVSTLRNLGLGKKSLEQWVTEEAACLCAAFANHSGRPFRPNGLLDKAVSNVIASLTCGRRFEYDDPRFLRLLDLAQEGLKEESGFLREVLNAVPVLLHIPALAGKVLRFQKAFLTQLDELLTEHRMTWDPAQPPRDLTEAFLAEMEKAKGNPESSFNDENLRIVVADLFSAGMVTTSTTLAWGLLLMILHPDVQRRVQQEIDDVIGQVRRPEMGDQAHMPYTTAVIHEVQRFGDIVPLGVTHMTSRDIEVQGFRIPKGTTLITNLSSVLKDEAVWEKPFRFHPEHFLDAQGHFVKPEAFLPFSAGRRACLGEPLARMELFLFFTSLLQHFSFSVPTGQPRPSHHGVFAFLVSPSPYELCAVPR

A short description of assay [14]: Caspase-3/7 induction in CHO-K1 cells by small molecules, qHTS assay (AID 1346980). Also: nearly all actives have a fitted effect of over 15% in size. In a few lines: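 Luminescent Caspase-Glo 3/7 read (30min, room temperature) quantified apoptosis induction. Cells were wild-type CHO-K1, treated with compound for 17hr at 37 C and 5% CO2.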
For assay [15], the target named is Nuclear receptor subfamily 1 group I member 2 (Homo sapiens) (UniProt O75469). In words: CYP3A4 induction through human pregnane X receptor (PXR) by small molecules, qHTS assay (AID 1346984). Also: nearly all actives have a fitted effect of over 40% in size. In a few lines:
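Steps: seed DPX-2 cells, 5 hr at 37C; pin-transfer compounds; 24 hr at 37C; add Luciferin-IPA (3uM final), 3 hr at 37C; add One-Glo, 30 min RT; read luminescence.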
% is scaled to controls: 0 for no effect and ±100 for the full control effect.

Chain of Cytochrome P450 3A4 (Homo sapiens) (P08684 whole entry, looked up): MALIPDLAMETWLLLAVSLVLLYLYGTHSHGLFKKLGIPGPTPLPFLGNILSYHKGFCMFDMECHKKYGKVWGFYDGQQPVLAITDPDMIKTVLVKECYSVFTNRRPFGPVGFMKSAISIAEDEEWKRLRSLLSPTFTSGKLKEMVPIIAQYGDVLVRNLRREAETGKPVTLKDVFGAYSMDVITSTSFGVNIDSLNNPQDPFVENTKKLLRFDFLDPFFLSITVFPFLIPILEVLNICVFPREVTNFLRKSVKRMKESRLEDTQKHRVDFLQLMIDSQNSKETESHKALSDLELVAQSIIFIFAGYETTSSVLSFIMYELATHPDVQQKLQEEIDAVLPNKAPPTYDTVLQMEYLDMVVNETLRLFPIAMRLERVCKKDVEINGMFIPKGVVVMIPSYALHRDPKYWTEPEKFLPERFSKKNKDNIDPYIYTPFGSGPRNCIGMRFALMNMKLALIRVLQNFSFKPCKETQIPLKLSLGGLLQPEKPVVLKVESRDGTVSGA
Chain of Nuclear receptor subfamily 1 group I member 2 (Homo sapiens) (O75469 whole entry, looked up): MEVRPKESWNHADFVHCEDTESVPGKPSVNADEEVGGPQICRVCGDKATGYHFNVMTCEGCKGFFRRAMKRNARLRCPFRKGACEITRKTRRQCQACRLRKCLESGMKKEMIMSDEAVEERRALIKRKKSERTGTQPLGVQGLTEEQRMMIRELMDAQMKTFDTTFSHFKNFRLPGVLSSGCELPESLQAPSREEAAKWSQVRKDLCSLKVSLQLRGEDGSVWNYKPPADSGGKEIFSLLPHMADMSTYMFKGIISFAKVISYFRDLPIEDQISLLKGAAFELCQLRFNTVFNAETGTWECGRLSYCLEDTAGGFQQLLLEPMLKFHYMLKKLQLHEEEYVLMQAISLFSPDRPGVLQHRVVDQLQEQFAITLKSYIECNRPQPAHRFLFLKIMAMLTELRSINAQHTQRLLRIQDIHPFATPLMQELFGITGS
Chain of Cytochrome P450 1A2 (Homo sapiens) (P05177 whole entry, looked up): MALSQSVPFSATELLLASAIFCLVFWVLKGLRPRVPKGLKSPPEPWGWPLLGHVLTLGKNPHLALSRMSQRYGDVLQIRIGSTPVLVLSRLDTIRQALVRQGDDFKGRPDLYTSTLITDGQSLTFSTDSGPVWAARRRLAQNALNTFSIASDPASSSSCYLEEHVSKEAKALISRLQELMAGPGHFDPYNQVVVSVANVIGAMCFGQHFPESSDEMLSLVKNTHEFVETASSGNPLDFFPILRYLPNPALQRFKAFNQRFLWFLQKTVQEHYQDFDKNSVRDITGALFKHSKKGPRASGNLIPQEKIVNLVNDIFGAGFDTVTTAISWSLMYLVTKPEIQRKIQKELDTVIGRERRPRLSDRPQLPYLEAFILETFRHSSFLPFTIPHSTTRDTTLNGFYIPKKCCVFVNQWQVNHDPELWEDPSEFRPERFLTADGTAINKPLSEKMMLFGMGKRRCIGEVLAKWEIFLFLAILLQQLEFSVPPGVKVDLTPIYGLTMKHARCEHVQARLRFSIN
Chain of Voltage-gated inwardly rectifying potassium channel KCNH2 (Homo sapiens) (Q12809 whole entry, looked up): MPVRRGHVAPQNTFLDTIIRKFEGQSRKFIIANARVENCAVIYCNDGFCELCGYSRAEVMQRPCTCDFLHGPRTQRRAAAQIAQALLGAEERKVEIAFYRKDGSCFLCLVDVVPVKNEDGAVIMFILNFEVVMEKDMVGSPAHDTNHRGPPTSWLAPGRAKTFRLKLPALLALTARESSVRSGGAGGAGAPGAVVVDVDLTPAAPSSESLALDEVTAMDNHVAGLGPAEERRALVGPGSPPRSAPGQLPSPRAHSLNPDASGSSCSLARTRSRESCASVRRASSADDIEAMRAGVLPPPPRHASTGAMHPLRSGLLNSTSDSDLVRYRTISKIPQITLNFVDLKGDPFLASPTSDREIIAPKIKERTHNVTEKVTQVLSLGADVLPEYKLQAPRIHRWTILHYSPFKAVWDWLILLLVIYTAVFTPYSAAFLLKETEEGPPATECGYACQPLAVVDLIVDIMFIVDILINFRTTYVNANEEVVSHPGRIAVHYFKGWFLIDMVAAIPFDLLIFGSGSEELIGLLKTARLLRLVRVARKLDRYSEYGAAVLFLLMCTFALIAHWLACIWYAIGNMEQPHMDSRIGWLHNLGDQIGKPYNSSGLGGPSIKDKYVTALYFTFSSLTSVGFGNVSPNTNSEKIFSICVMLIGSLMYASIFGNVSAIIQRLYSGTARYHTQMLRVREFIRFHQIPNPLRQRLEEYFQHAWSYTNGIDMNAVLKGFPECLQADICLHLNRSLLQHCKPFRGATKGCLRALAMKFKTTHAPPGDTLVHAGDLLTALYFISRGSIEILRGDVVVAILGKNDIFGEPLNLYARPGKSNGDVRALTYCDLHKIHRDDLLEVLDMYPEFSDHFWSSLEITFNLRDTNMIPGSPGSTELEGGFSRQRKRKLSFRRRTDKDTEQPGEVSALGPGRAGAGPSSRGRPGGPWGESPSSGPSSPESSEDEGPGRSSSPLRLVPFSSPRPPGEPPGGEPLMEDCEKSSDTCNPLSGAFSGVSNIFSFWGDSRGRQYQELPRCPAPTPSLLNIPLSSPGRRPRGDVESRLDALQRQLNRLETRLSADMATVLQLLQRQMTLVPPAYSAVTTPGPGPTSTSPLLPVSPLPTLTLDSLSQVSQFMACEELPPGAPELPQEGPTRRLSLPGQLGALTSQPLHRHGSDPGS
Chain of Nuclear receptor subfamily 1 group I member 2 (Rattus norvegicus) (Q9R1A7 whole entry, looked up): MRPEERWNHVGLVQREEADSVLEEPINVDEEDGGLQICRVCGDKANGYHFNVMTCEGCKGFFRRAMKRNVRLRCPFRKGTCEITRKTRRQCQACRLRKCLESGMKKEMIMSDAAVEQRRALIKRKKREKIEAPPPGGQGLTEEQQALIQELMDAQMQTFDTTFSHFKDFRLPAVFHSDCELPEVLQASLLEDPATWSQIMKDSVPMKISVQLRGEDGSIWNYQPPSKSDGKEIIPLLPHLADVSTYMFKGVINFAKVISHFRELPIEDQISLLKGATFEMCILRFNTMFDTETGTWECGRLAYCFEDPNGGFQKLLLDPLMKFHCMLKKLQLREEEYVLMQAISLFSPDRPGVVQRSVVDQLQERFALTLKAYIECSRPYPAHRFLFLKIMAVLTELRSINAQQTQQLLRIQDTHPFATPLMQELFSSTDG

With `CC(C)(C)C(=O)C(Oc1ccc(Cl)cc1)n1ccnc1` (configuration not stated), the Potency entry in assay [1], in assay [2] and in [3] was “inactive” in each case. Also, the Potency in assay [4] is 23.7 µM (active); in [5] it was 12.6 µM (active); in [6], 15.8 µM (active); in [7], 1.38 µM (active); in [8], 2.75 µM (active); in assay [9] it was 17.4 µM (active).

For `CC1=NN(c2ccc(C(=O)O)cc2)C(=O)C1`, the Potency result in assay [1], in [2], in [10], in [3], in assay [4] and in assay [8] was “inactive” each time. The Potency result in assay [9], in assay [11] and in [12] was “inactive” throughout. In addition, the Potency in assay [7] is 20 µM (active).

Turning to `COC(=O)CC(=O)C(C)(C)C`, the Potency entry in [1], in assay [2], in assay [10], in [3], in [4] and in assay [13] was “inactive” throughout. For the same compound, the Potency entry in assay [7], in assay [11] and in [12] was “inactive” in each case.

Regarding `CCOC(=O)c1ccccc1C`, the Potency entry in [1], in assay [2], in assay [10], in assay [3], in [4] and in [13] was “inactive” throughout. In addition, the Potency result in [7] and in [12] was “inactive” in each case.

As to `CC(=O)OCC(=O)[C@@]12OC(C)(C)O[C@@H]1C[C@H]1[C@@H]3C[C@H](F)C4=CC(=O)C=C[C@]4(C)[C@@]3(F)[C@@H](O)C[C@@]12C`, the Potency entry in assay [1], in assay [2], in [3] and in [11] was “inactive” throughout.

In the case of `CCCCCCCCCCCCCCCCBr`, the values for the activity change, negative = cytotoxicity in assay [1], in assay [10] and in assay [3] were -1.37% [at 19 µM], 4.02% [at 19 µM] and 4.64% [at 19 µM], respectively. The caspase activation in assay [2] was 2.76% [at 19 µM]. Besides, the activation in [4] was -5.34% [at 19 µM]. Moreover, the activity change, negative = inhibition was -8.89% [at 23.6 µM] in assay [13]; 0.164% [at 23.6 µM] in [7]; -1.68% [at 23.6 µM] in assay [8]; 1.22% [at 15.8 µM] in [11]; -0.429% [at 23.6 µM] in assay [12].

`NC(=O)Nc1ccc(Cl)cc1`: the Potency result in assay [1], in assay [2], in [10], in assay [3], in assay [4] and in assay [13] was “inactive” throughout. The Potency entry in assay [11] and in [12] was “inactive” each time. For the same compound, the figures for the Potency in assay [7] and in assay [9] were 79.3 µM (active) and 31.6 µM (active), respectively.

Consider `C[C@]12CCC(=O)C=C1C=C[C@@H]1[C@@H]2CC[C@@]2(C)[C@H]1CC[C@@]21CCC(=O)O1`, for which the Potency result in [1], in assay [2], in assay [3], in assay [4], in assay [15] and in assay [6] was “inactive” throughout. Besides, the Potency result in assay [13], in assay [9], in assay [11] and in [12] was “inactive” throughout. The call in assay [14] was inactive. The max activation in [5] was 4.49%. Further, the Potency in assay [7] is 1.1 µM (active).

On to `O=C(/C=C/c1ccccc1)OCCCc1ccccc1`, for which the Potency entry in [1], in [2], in assay [10], in assay [3], in assay [4] and in [13] was “inactive” each time. Further, the Potency entry in assay [12] was “inactive”. For the same compound, the Potency in assay [7] is 39.9 µM (active); in assay [8], 22.4 µM (active); in assay [9] it was 12.6 µM (active).

For the compound `O=C(NCCCN1CCOCC1)c1ccc(Cl)cc1`, the Potency entry in assay [1], in assay [2], in assay [3], in [4], in [15] and in assay [6] was “inactive” throughout. Moreover, the Potency entry in assay [7], in assay [8], in [9], in assay [11] and in assay [12] was “inactive” throughout. Besides, in assay [14], the call was inactive. The max activation in [5] was 4.03%. Besides, the Potency in [13] is 2.45 µM (active).
